SMILES strings stand for the structures. Unmarked numbers belong to inactive results. How the calls were made is not given here.

This assay is described as follows: inhibitors of hydroxyurea-induced Chk1 phosphorylation, primary screen, imaging, HeLa, phospho-Chk1 nuclear intensity (AID 1187). Further: test concentration not given here. Conditions: hydroxyurea-induced phospho-Chk1 immunofluorescence imaging, higher = more signal.
Regarding `COC(=O)[C@]1(CCS(=O)(=O)c2ccccc2)N=C(c2ccc(OCCCO)cc2)O[C@@H]1c1ccccc1N=[N+]=[N-]`, the z-score is -0.364.

Turning to `CC(C)C(CO)N1C(=O)[C@@H]2C3C(=O)OCCC/C=C\[C@H]3OC23C=CCN(c2ccc4ccccc4c2)C(=O)[C@@H]13` (some centres undefined), the z-score is 0.516.

With `CN1C2C=C(CCCO)C(C3C(=O)N(C(N)=O)C(=O)C32)C1C1CC1` (centres undefined), the z-score was 0.161.

Take `NCCCCCNC(=O)[C@@H]1C[C@@H]2C(=O)N[C@@H](CCCCN)C(=O)N2[C@@H]1c1ccc(O)cc1`: the z-score is -0.497. With `CCCCCC1=C2CNC(C)(C(=O)OC)C=C2C(C)C1=O` (centres undefined), the z-score is 1.45.

In the case of `COc1ccc(CCNC(=O)[C@@]2(c3ccc([N+](=O)[O-])cc3)CC(=O)N(C3CCCCC3)[C@@H]2c2ccc(CO)cc2)cc1`, the z-score is 0.0527. Then `COCCOC(=O)N1C(=O)[C@@]2(c3cc(C#CCC(C(=O)OC)C(=O)OC)ccc31)[C@H](c1ccc(OCCO)cc1)N1[C@H](c3ccccc3)[C@H](c3ccccc3)OC(=O)[C@H]1[C@@H]2C(=O)N1CCc2cc(OC)c(OC)cc2C1`, with 0.246. For `O=C(c1ccccc1)N1C(=O)[C@]2(Cc3ccccc31)N=C(c1ccc(OCCCO)cc1)O[C@@H]2c1ccccc1`, the z-score is 0.796. With `COc1ccc([Si](C)(C)[C@@H]2[C@@H](CCO)O[C@]3(C(=O)N(Cc4ccccc4)c4ccc(N5CCOC5=O)cc43)[C@H]2C)cc1` the figure was -1.14; with `O=C1C2C=CC(C(O)c3ccco3)N(Nc3ccccc3F)C2C(=O)N1c1ccccc1` (centres undefined), 0.257.

Regarding `CC(C)(C)OC(=O)COc1cccc(C(=O)CCN2CCOCC2)c1`, the z-score was 0.0155. `CS(=O)(=O)CCOC(=O)C1=CC(CCCO)=CC(c2ccc(CN3CCCC3)cc2)N(Cc2sc3ccccc3c2Cl)C=C1C(=O)OCCS(C)(=O)=O` (centres undefined): the z-score is 0.969. With `COC(=O)[C@@]1(Cc2ccc(F)cc2)[C@H]2c3cc(C(=O)N(C)C)n(CCc4ccc(OC)c(Br)c4)c3C[C@H]2CN1C(=O)c1ccccc1` the figure was -0.869. Consider `COc1ccc([Si](C)(C)[C@@H]2[C@@H](CC(=O)N3Cc4ccccc4C[C@H]3CO)O[C@]3(C(=O)N(Cc4ccc(N5C(=O)c6cccc7cccc5c67)cc4)c4ccccc43)[C@H]2C)cc1`, for which the z-score is 0.973.

Values taken from PubChem BioAssay.
